Consider 21 molecules from PubChem BioAssay (NCATS).

The target in experiment [1] is Calcium and integrin-binding protein 1 (Homo sapiens) (UniProt Q99828). As to the kind of experiment: Primary qHTS for Identification of Calcium Integrin Binding Protein 1 (CIB1) Competitor (AID 1508620).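 Also: GST tagged CIB1 binding a fluorescein labelled alphaIIb integrin peptide tracer; top concentration of the series differs between compounds.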 The essentials:
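Fluorescence polarization competition: GST-tagged CIB1 (1 uM final) preincubated with compound 15 min at room temperature, then FITC-labelled alphaIIb peptide (100 nM final) added. After 15 min at room temperature, polarization read at Ex 480/Em 540.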
In general terms: In qHTS, concentration-response curves come from the screen itself.

The nature of experiment [2]: Primary qHTS for inhibitors of nuclear receptor binding SET domain protein 2 (NSD2) in an isogenic RCH-ACV NSD2 p.E1099K mutant (9B) (AID 1645876). Also: nearly all actives have a fitted effect of over 70% in size. Also: potency is read from the fitted curve at half-maximal effect.
The nature of experiment [3]: Primary qHTS for inhibitors of nuclear receptor binding SET domain protein 2 (NSD2) in an RCH-ACV wild type WT cells (2C) (AID 1645877). Also: nearly all actives have a fitted effect of over 70% in size. Also: potency is read from the fitted curve at half-maximal effect.

Records with an inconclusive call do not appear. Values without a mark were called inactive. Activity calls are given as the source filed them. Calls follow the shape of the dose curve; as a rule, active = well fitted curve in the direction sought with a large enough effect; inconclusive = small, poorly fitted or top-dose-only effect, or another doubt; inactive = no such curve, though single readings can be large; an effect the other way counts as inactive or inconclusive. *1 amine or outer side, *2 acyl side, *3 side chain or, on linkers, in order; H or OH if unused. Where a SMILES comes first, the peptide text is derived from it. Bridges are numbered along the chain shown (N, C = ends). [ ]: non-standard residue; d: D form. The star is where a group is joined. ξ: configuration not given here. ξhTyr(3S-OH,4S-OH,3'-OSO3H) = NC(C(=O)O)[C@H](O)[C@@H](O)c1ccc(O)c(OS(=O)(=O)O)c1; Orn(4R-OH,5R-OH) = O=C([C@H](C[C@@H](O)[C@@H](O)N[*:3])N[*:1])[*:2]; X2 = CCCCCOc1ccc(-c2cc(-c3ccc(C(=O)*)cc3)no2)cc1; X3 = C[C@H]1CN([*:1])C(C(=O)[*:2])[C@H]1O; ξGln(3R-OH) = NC(=O)C[C@@H](O)C(N)C(=O)O; ξPro(4R-OH) = O=C(O)C1C[C@@H](O)CN1; ξThr(3R) = C[C@@H](O)C(N)C(=O)O
% is scaled to controls: 0 for no effect and ±100 for the full control effect.

Chain of Calcium and integrin-binding protein 1 (Homo sapiens) (Q99828 whole entry, looked up): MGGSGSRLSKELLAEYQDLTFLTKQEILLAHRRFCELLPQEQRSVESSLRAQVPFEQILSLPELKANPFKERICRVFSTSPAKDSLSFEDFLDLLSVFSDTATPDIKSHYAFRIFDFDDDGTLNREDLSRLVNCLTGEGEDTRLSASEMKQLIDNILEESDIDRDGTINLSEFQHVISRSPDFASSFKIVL

For `COc1cncc(C#Cc2ccccn2)c1`, the Potency entry in experiment [1], in experiment [2] and in experiment [3] was “inactive” each time.
Consider `COC(=O)C[C@@H]1C(C(=O)O)=CO[C@@H](O[C@@H]2O[C@H](CO)[C@@H](O)[C@H](O)[C@H]2O)/C1=C\COC(=O)/C=C/c1ccc(O)c(OC)c1`, for which the Potency result in experiment [1], in experiment [2] and in experiment [3] was “inactive” each time.
With `C[C@]12CC[C@@H]3c4ccc(O)cc4CC[C@H]3[C@@H]1C[C@@H](O[C@@H]1O[C@H](C(=O)O)[C@@H](O)[C@H](O)[C@H]1O)[C@@H]2O`, the Potency entry in experiment [1], in experiment [2] and in experiment [3] was “inactive” in each case.
As to `OC[C@@]1(O)CO[C@H](OC[C@H]2O[C@@H](OC(CCCCc3ccc(O)cc3)CCc3ccc(O)cc3)[C@H](O[C@H]3OC[C@](O)(CO)[C@H]3O)[C@@H](O)[C@@H]2O)[C@@H]1O` (stereo partly drawn), the Potency entry in experiment [1], in experiment [2] and in experiment [3] was “inactive” in each case.
With `CC1=C2C3OC(=O)C(C)C3(O)CCC2(C)CCC1` (stereo not drawn), the Potency result in experiment [1], in experiment [2] and in experiment [3] was “inactive” throughout.
Take `O=C(Cc1ccc(Cl)cc1)Nc1cnccc1C(=O)O`: the Potency result in experiment [1], in experiment [2] and in experiment [3] was “inactive” throughout.
For the molecule `C=C1CCC2C(C)(C(=O)O)CCCC2(C)C1CC/C(C)=C\CO` (stereo not drawn), the Potency result in experiment [1], in experiment [2] and in experiment [3] was “inactive” throughout.
Turning to `C[C@@H]1O[C@@H](O[C@@H]2[C@@H](O)[C@H](O[C@@H]3[C@@H](O)[C@@H](O)[C@H](O[C@H]4[C@H](OC(=O)[C@]56CCC(C)(C)C[C@H]5C5=CCC7[C@@]8(C)C[C@H](O)[C@H](O[C@@H]9O[C@H](C(=O)O)[C@@H](O)[C@H](O)[C@H]9O)[C@@](C)(CO)C8[C@H](O)C[C@@]7(C)[C@]5(C)C[C@H]6O)O[C@@H](CO)[C@@H]4O)O[C@H]3C)OC[C@H]2O)[C@H](O)[C@H](O)[C@H]1O` (stereo partly drawn), in experiment [1], the activity change, negative = inhibition was 0.349% [at 12.4 µM]. Moreover, the activity change, negative = viability loss in experiment [2] was -3.74% [at 9.23 µM]. In addition, the activity change, negative = cell killing in experiment [3] is -10.6% [at 9.23 µM].
`CC(C)(OC1OC(CO)C(O)C(O)C1O)C1CCC(O)(CO)C2CC(=O)C(C)(O)C2C1` (stereo not drawn): the Potency result in experiment [1], in experiment [2] and in experiment [3] was “inactive” in each case.
For `CC(=O)O[C@@]1(C)[C@@H]2CC(=C(C)C)C(=O)C[C@@]2(C)CC[C@H]1OC(=O)C1(C)OC1C` (stereo partly drawn), the Potency result in experiment [1], in experiment [2] and in experiment [3] was “inactive” each time.
On to `CC1(CO)CCCC2(C)C3COC(=O)C3=CC(O)C12` (stereo not drawn), for which the Potency entry in experiment [1], in experiment [2] and in experiment [3] was “inactive” in each case.
For the molecule `C=C1C2(C)CC3C4(C)C=CC(=O)OC(C)(C)C4CCC3(C)C1(C(=O)OC)C(=O)C(C)(O)C2=O` (stereo not drawn), the Potency entry in experiment [1], in experiment [2] and in experiment [3] was “inactive” each time.
Consider `COC(=O)C1=C[C@@H](O)[C@@H](O)[C@H](O[C@@H]2O[C@H](CO)[C@@H](O)[C@H](O)[C@H]2OC(=O)/C=C/c2ccccc2)C1`, for which the Potency entry in experiment [1], in experiment [2] and in experiment [3] was “inactive” in each case.
As to `CC1=C(CO)C2(C)CCCC(C)(C)C2C(O)C1O` (stereo not drawn), the Potency entry in experiment [1], in experiment [2] and in experiment [3] was “inactive” in each case.
For `O=C1C(Cl)=C(N2CCOCC2)C(=O)N1c1ccc(Cl)c(Cl)c1`, the Potency entry in experiment [1] is “inactive”. In addition, the Potency was 7.96 µM (active) in experiment [2] and 8.93 µM (active) in experiment [3].
For `COc1ccc(/C=C/C(=O)O[C@@H]2[C@@H](OC(C)=O)[C@@H](OC(C)=O)[C@H](O[C@H]3[C@@H]4C=CO[C@@H](O[C@@H]5O[C@H](CO)[C@@H](O)[C@H](O)[C@H]5O)[C@@H]4[C@@]4(CO)O[C@@H]34)O[C@H]2C)cc1`, the Potency result in experiment [1], in experiment [2] and in experiment [3] was “inactive” throughout.
With `C=CCc1ccc(O[C@@H]2O[C@H](CO)[C@@H](O)[C@H](O)[C@H]2O)c(O[C@@H]2O[C@H](CO)[C@@H](O)[C@H](O)[C@H]2O)c1`, the Potency result in experiment [1], in experiment [2] and in experiment [3] was “inactive” throughout.
For the molecule `CC(=O)OC12CC(C)C(O)C1/C=C(/COC1OC(CO)C(O)C(O)C1O)CCC1C(/C=C(\C)C2=O)C1(C)C` (stereo not drawn), the Potency entry in experiment [1], in experiment [2] and in experiment [3] was “inactive” throughout.
`NC(=O)C(O[C@@H]1O[C@H](CO[C@@H]2O[C@H](CO)[C@@H](O)[C@H](O)[C@H]2O)[C@@H](O)[C@H](O)[C@H]1O)c1ccccc1` (stereo partly drawn): the Potency entry in experiment [1], in experiment [2] and in experiment [3] was “inactive” throughout.
Turning to `C=CC(C)(C)C12Nc3c(ccc4c3OC(C)(C)C=C4)C1(O)CC1C(=O)N3CCCC3C(=O)N12` (stereo not drawn), the Potency entry in experiment [1], in experiment [2] and in experiment [3] was “inactive” in each case.
`CCCCCOc1ccc(-c2cc(-c3ccc(C(=O)N[C@H]4C[C@@H](O)[C@@H](O)NC(=O)C5[C@@H](O)[C@@H](C)CN5C(=O)C([C@H](O)CC(N)=O)NC(=O)C([C@H](O)[C@@H](O)c5ccc(O)c(OS(=O)(=O)O)c5)NC(=O)C5C[C@@H](O)CN5C(=O)C([C@@H](C)O)NC4=O)cc3)no2)cc1` (stereo partly drawn) (X2-[Orn(4R-OH,5R-OH)][ξThr(3R)][ξPro(4R-OH)][ξhTyr(3S-OH,4S-OH,3'-OSO3H)][ξGln(3R-OH)][X3]; lactam 1-C): the Potency entry in experiment [1], in experiment [2] and in experiment [3] was “inactive” each time.
